# Hits are enriched below; roughly 1.3% of the tested compounds scored in any of these assays.
# Rin1 Abl inh = human Rin1-Abl interaction inhibition; actives 0.4% (n = 360,000); P00519+Q13671; TR-FRET Rin1/Abl binding, biochemical; inhibition, % at 7.35 µM; in the data active = inhibition above about 5%, passing the limit was not always enough
# IDE cell activ = activators of human insulin-degrading enzyme in cells; P14735; HEK cells, FAbeta-B cleavage, fluorescence polarization; 0% vehicle, 100% cell-free pure enzyme wells; activation, % at 5.96 µM; actives 0.073% (n = 340,000);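 active = activation above the mean of all tested compounds plus 3 SD, set per screening campaign, cut at about 17% in these data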
# Target sequence (P14735 whole entry, looked up): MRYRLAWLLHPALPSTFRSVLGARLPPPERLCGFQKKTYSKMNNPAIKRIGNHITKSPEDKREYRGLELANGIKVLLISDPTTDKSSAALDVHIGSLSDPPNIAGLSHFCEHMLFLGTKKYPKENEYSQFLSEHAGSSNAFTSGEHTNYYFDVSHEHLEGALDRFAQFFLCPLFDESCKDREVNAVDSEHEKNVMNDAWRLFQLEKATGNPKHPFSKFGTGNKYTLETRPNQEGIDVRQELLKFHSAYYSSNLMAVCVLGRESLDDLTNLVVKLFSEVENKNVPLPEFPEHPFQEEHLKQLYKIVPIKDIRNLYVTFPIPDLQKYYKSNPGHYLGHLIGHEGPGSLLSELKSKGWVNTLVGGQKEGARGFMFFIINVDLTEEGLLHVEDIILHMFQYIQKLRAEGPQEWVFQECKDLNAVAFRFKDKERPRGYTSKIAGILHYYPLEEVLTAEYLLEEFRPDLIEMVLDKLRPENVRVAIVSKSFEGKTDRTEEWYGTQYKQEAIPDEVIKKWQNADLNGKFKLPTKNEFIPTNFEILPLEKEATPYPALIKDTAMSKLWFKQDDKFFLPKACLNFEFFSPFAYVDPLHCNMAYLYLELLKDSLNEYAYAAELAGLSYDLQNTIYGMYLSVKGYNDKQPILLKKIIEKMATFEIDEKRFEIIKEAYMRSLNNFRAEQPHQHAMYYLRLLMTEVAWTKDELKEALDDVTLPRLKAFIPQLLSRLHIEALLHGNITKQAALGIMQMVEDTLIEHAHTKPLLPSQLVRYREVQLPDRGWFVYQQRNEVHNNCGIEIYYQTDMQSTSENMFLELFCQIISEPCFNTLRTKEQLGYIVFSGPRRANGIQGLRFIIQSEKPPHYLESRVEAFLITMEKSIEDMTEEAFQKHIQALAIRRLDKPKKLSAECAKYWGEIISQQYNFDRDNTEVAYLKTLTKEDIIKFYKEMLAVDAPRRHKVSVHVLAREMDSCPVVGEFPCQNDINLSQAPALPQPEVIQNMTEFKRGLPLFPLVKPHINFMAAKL
# PKA-R1A activ = PKA-R1A complex activation; P00514+P68181; PKA-R1A dissociation, Cy5-IP20 fluorescence polarization; scaled: DMSO 0%, 113 µM cGMP 100%; activation, % at 11.4 µM; actives 0.083% (n = 340,000); AID 504707;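 active = percent activation above the mean of all tested compounds plus 3 SD, cut at about 19% in these data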;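 also: higher means more PKAc released from R1A so a rise in polarization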
# IDE cell inh = inhibitors of human insulin-degrading enzyme in cells; HEK cells, FAbetaB cleavage, fluorescence polarization; inhibition, % at 5.59 µM; AID 434962; actives 0.41% (n = 320,000); P14735;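 active = percent inhibition above the average of all tested compounds plus 3 SD, set per screening campaign, cut at about 16% in these data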;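 also: IDE supplied by intact live HEK cells; FP after avidin binding of uncleaved biotin substrate so inhibition keeps polarization high; 0% = DMSO wells and 100% = 60 µM reference IDE inhibitor Ii1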
# eLon inh = E. coli protease La inhibition | P0A9M0 | AID 602123 | inhibition, % at 7.94 µM | purified E. coli Lon protease, fluorescence polarization | actives 0.42% (n = 360,000); in the data active = inhibition above about 13%, passing the limit was not always enough;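 also: 0% = enzyme with probe and DMSO and 100% = no enzyme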
# PKA-R2B act = activates the human PKA-R2B holoenzyme complex; P22694+P31323; PKA-R2B holoenzyme dissociation, Cy5-IP20 fluorescence polarization; R2B truncated from residue 108, S112A mutant; 0% DMSO only, 100% 113 µM cGMP; activation, % at 11.4 µM; actives 0.079% (n = 340,000); AID 504700;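 active = activation above a cutoff set at the mean over all compounds plus 3 SD, cut at about 18% in these data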;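 also: higher means more holoenzyme dissociation and a rise in polarization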
# E coli Lon conf = confirmation of E. coli Lon protease inhibitors. shares compounds with eLon inh. purified E. coli Lon, fluorescence polarization. inhibition, % at 7.94 µM. actives 31% (n = 1,400). AID 602230; in the data active = inhibition above about 16%;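 also: 0% = enzyme with probe and DMSO and 100% = no enzyme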
# Active calls of the source: *; i = inactive; · = no result given; + = active, no number; ! = not active in a repeat.
SMILES,Rin1 Abl inh,IDE cell activ,PKA-R1A activ,IDE cell inh,eLon inh,PKA-R2B act,E coli Lon conf
O=[N+]([O-])c1cc(-c2nnc(-c3ccccc3)o2)ccc1Oc1ccc(Cl)cc1,2.6,4.7,13.0,-1.2,-4.8,-6.0,·
CN(C)S(=O)(=O)c1ccc(N2CCCC2)c(C(=O)NCCc2ccc(F)cc2)c1,-0.6,5.7,-0.7,3.0,1.3,-6.7,·
O=S(=O)(c1cccs1)N1CN(Cc2cccs2)c2nc3ccccc3nc21,1.1,-5.3,-12.7,2.6,17.8*,2.4,-33.7
COc1cccc(C(=O)CN2C(=O)C(C)(C)Oc3ccc(C(=O)N4CCOCC4)cc32)c1,1.7,-0.8,4.2,-0.1,128.2*,0.8,-5.3
Oc1ccc(Nc2nc(-c3ccccc3F)nc3ccccc23)cc1,0.2,-4.0,-1.5,-1.5,17.1*,0.5,7.7
O=C(COC(=O)c1nc(Cl)ccc1Cl)Nc1ncc(Cl)cc1Cl,0.3,0.9,1.4,12.1,77.4*,-9.0,-7.2
CC(C)CN(C(=O)COC(=O)/C=C/c1cccs1)c1c(N)n(Cc2ccccc2)c(=O)[nH]c1=O,3.0,-3.6,-1.1,2.4,-0.4,9.0,·
COc1cc2c(cc1OC)CN(C(=O)c1ccc(Br)o1)CC2,4.4,1.4,-4.6,-3.4,-2.8,-6.6,·
Cc1onc(-c2c(F)cccc2Cl)c1C(=O)NCc1ccccc1,2.5,0.0,-9.5,9.9,-0.6,9.7,·
Brc1ccc(-c2cnnc(N3CCCC3)n2)cc1,-0.1,0.3,5.0,-10.3,22.5*,2.3,-8.1
CCc1cccc(CC)c1N1C(=O)C2=C(SCCCS2)C1=O,1.1,·,-6.0,·,180.4*,-2.3,159.6*
Clc1ccccc1N=Nc1ccccn1,-1.3,-3.8,-3.5,·,+,-8.0,10.1
COC(=O)c1ccc(NC(=O)Cn2nc(C)c3ccccc3c2=O)cc1,-1.8,-2.1,0.0,-5.5,-0.2,-0.8,·
Cc1ccc2c(c1)CCCN2CC(=O)N(C)c1c(N)n(Cc2ccccc2)c(=O)[nH]c1=O,-4.8,-1.3,-6.5,-1.9,146.1*,4.7,-69.0
CC1=NN(C(=O)COc2ccccc2)C(O)(c2cccnc2)C1 (stereo unspecified),2.3,2.7,-5.1,-2.4,-4.1,-5.2,·
CC(C)Cn1c(=O)c(C(=O)Nc2ccncc2)c(O)c2ccccc21,-0.4,-1.9,-1.6,2.0,34.7*,-0.5,22.6*
CC1=NN(c2nc(-c3ccc(F)cc3)cs2)C(=O)C1,-3.0,-1.0,-5.9,-4.0,-4.2,1.7,·
O=C1C=C(Nc2ccccc2O)c2ccccc2C1=O,-4.7,0.5,15.4,0.2,42.6*,3.3,-1.7
COc1ccc(CN2CCC2(C)C(=O)Nc2cnc3ccccc3c2)c2ccccc12 (stereo unspecified),4.7,·,·,·,-10.4,·,·
Cc1cc(NC(=O)c2c(Br)cnn2C)no1,2.8,3.9,-10.4,·,-10.8,11.6,·
CC1CCC2(CC1)NC(=O)N(CC(=O)Nc1ccc3c(c1)CCC3)C2=O (stereo unspecified),-0.9,2.7,-0.5,3.1,-9.1,-11.7,·
CCc1nc2c(OCCC3CCCCC3)cccn2c1N(C)C(=O)c1ccncc1,-1.5,·,·,·,-14.7,·,·
Cc1ccc(C)c(-n2c3nc(=O)[nH]c(=O)c-3cc3cc([N+](=O)[O-])ccc32)c1,-1.6,-1.4,7.0,7.0,60.2*,-11.5,2.8
CCOC(=O)c1c(C)[nH]c(C)c1S(=O)(=O)N1CCOCC1,5.0,0.3,-6.2,9.9,-5.5,-12.7,·
C/C(N)=C(/C#N)C(=O)COC(=O)C1Cc2ccccc2CN1S(C)(=O)=O (stereo unspecified),2.1,6.9,-7.1,-1.9,16.0*!,-6.4,1.8
CN(C)CCCN1C(=O)c2cccc3c([N+](=O)[O-])ccc(c23)C1=O,-13.2,1.9,-1.8,1.6,131.3*,-10.9,43.2*
Oc1cc(CNC2CCCCC2)c(O)cc1CNC1CCCCC1,2.8,4.5,-6.5,·,45.2*,-9.8,17.4*

# Screens (PubChem BioAssay)
